Outcome and AC50 data for six molecules are collected here from PubChem BioAssay (EPA / NIEHS).

Some structures have more than one record in an assay (separate samples or runs), and their calls can disagree. Calls of active or inactive are those of the source. Rule for the calls: active = hit-call score of the fitted dose curve at least 0.9, where 1 is the maximum; inactive = score below 0.9.

A short description of experiment [1]: ATG_CRE_CIS: Attagene CIS-FACTORIAL HepG2 Assay for human cAMP Responsive Element (CRE) binding protein 3 (AID 2282926). Conditions: HepG2 CRE cis-reporter, Attagene multiplexed mRNA; actives raise or lower the signal. An outline of the steps: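 We dosed HepG2 cells bearing multiple cis-promoter reporter units for 24 h and measured reporter mRNA by RT-PCR with capillary electrophoresis detection. Bidirectional concentration-response fitting used DMSO as negative control.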

Experiment [2] concerns the target CCAAT/enhancer-binding protein beta (Homo sapiens) (UniProt P17676). Description: ATG_C_EBP_CIS: Attagene CIS-FACTORIAL HepG2 Assay for human CCAAT/Enhancer Binding Protein (C/EBP) beta (AID 2282927). To be noted: HepG2 Attagene cis-factorial transcription factor reporter; actives raise or lower the signal. The procedure, abridged:
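HepG2 transiently transfected with multiplexed reporter units under cis-regulatory promoters reporting endogenous C/EBPb activity. After 24 h exposure, reporter mRNA assayed by RT-PCR, fluorescent labelling, HpaI digestion and capillary electrophoresis; bidirectional fitting versus DMSO.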

Experiment [3] is described as follows: ATG_CMV_CIS: Attagene CIS-FACTORIAL HepG2 Assay for human CMV (Internal Marker) (AID 2282928).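 Note: endpoint acts as a background internal control marker rather than a target.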 To be noted: HepG2 CMV promoter reporter, transcription factor profiling; actives raise or lower the signal. The procedure, abridged:
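CMV internal-marker background readout in transiently transfected HepG2 cells bearing cis-regulated reporter units. Reporter mRNA is measured 24 h after dosing by RT-PCR and capillary electrophoresis, with bidirectional fitting against DMSO.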

Experiment [4] is described as follows: ATG_DR4_LXR_CIS: Attagene CIS-FACTORIAL HepG2 Assay for human Liver X Receptor (LXR), DR4 submotif (AID 2282929). Conditions: HepG2 Attagene DR4 cis-reporter, mRNA transcription; actives raise or lower the signal. An outline of the steps: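 Cells were transfected with multiple reporter transcription units, exposed to chemicals for 24 hours, then lysed for RNA. Reporter mRNA induction was measured by RT-PCR with capillary electrophoresis detection and fitted in both directions relative to DMSO.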

Experiment [5] has as its target Aryl hydrocarbon receptor (Homo sapiens) (UniProt P35869). Nature of the experiment: ATG_Ahr_CIS: Attagene CIS-FACTORIAL HepG2 Assay for human Aryl Hydrocarbon Receptor (Ahr) (AID 2282930). To be noted: HepG2 AhR cis-factorial reporter transcription; actives raise or lower the signal. The procedure, abridged: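 HepG2 cells transiently transfected with cis-element-driven multiplexed reporter units; endogenous AhR activity read as reporter mRNA 24 h after dosing, via RT-PCR, 6-FAM labelling, HpaI digestion and capillary electrophoresis. Bidirectional fit relative to DMSO.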

The nature of experiment [6]: ATG_AP_1_CIS: Attagene CIS-FACTORIAL HepG2 Assay for human Activator Protein 1 (AP-1) (AID 2282931). Conditions: HepG2 Attagene cis-factorial AP-1 reporter mRNA; actives raise or lower the signal. The procedure, abridged:
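Endogenous transcription-factor activity in human HepG2 liver cells is read through a cis-promoter reporter transcript, sampled 24 h after dosing. Detection uses RT-PCR with capillary electrophoresis; values come from bidirectional fitting relative to DMSO.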

Experiment [7] in a line: ATG_AP_2_CIS: Attagene CIS-FACTORIAL HepG2 Assay for human Activator Protein 2 (AP-2) (AID 2282932). Conditions: HepG2 AP-2 cis-reporter, Attagene transcription factor profiling; actives raise or lower the signal. An outline of the steps:
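Multiplexed mRNA reporter assay in HepG2: cis-regulated units report endogenous factor activity after 24 h treatment. Fluorescence from capillary electrophoresis of RT-PCR products gives the signal, with DMSO as baseline.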

Experiment [8] can be described thus: ATG_BRE_CIS: Attagene CIS-FACTORIAL HepG2 Assay for human Bone Morphogenetic Protein (BMP) Response Element (BRE) (AID 2282933). Conditions: HepG2 BMP response element reporter, Attagene transcription factor profiling; actives raise or lower the signal. The procedure, abridged: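 HepG2 cells transiently transfected with multiplexed cis-element reporter units were dosed with chemical for 24 h. Reporter mRNA was measured by RT-PCR with fluorescent labelling, HpaI digestion and capillary electrophoresis; bidirectional fitting relative to DMSO.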

Experiment [9] deals with Retinoic acid receptor alpha (Homo sapiens) (UniProt P10276). Description: ATG_DR5_RAR_CIS: Attagene CIS-FACTORIAL HepG2 Assay for human Retinoic Acid Receptor Alpha (RARE), DR5 submotif (AID 2282934).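 For AC50: reporter responds to endogenous RAR alpha beta and gamma in HepG2 not RARA alone.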 Conditions: HepG2 Attagene cis-factorial RARE DR5 reporter, mRNA; actives raise or lower the signal. An outline of the steps: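 HepG2 cells transiently transfected with multiplexed reporter units; DR5 cis-element drives reporter through endogenous transcription factors. After 24 h dosing, reporter mRNA quantified by RT-PCR, fluorescent labeling, HpaI digestion and capillary electrophoresis; bidirectional fitting versus DMSO.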

The target in experiment [10] is Transcription factor E2F1 (Homo sapiens) (UniProt Q01094). Nature of the experiment: ATG_E2F_CIS: Attagene CIS-FACTORIAL HepG2 Assay for human E2F Transcription Factor 1 (AID 2282935). Conditions: HepG2 Attagene cis-reporter, E2F reporter RNA transcripts; actives raise or lower the signal. An outline of the steps: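 Measures reporter transcript levels via RT-PCR with capillary electrophoresis detection in HepG2 cells harboring cis-regulated reporter units; 24 h post-dose; bidirectional curve fitting with DMSO as baseline.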

Experiment [11] can be described thus: ATG_E_Box_CIS: Attagene CIS-FACTORIAL HepG2 Assay for human Enhancer Box (E-box) (AID 2282936). Conditions: HepG2 E-box cis-reporter transcription, actives raise or lower the signal. An outline of the steps:
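First, HepG2 cells receive multiple cis-regulated reporter constructs by transient transfection. Next, chemicals are applied for 24 h. Finally, reporter mRNA is quantified via RT-PCR and capillary electrophoresis, with DMSO as baseline.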

A short description of experiment [12]: ATG_M_61_CIS: Attagene CIS-FACTORIAL HepG2 Assay for M61 Transcription Factor (Internal Marker) (AID 2282937). To be noted: HepG2 Attagene CIS-FACTORIAL M61 internal marker reporter; actives raise or lower the signal. An outline of the steps: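 Cells were transfected with reporter units under cis-regulatory promoters, treated with chemicals for 24 h, then lysed for RNA. Reporter transcripts were quantified by RT-PCR and capillary electrophoresis, and activity was fitted bidirectionally against DMSO.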

Experiment [13] can be described thus: ATG_EGR_CIS: Attagene CIS-FACTORIAL HepG2 Assay for human Early Growth Response 1 (EGR1) (AID 2282938). To be noted: HepG2 Attagene CIS-FACTORIAL EGR reporter mRNA; actives raise or lower the signal. The procedure, abridged:
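Endogenous TF activity in HepG2 liver cells was gauged through cis-promoter reporter constructs transiently transfected. After 24 h dosing, reporter mRNA was quantified by RT-PCR and capillary electrophoresis, and curves fitted in both directions versus DMSO.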

A short description of experiment [14]: ATG_M_19_CIS: Attagene CIS-FACTORIAL HepG2 Assay for M19 Transcription Factor (Internal Marker) (AID 2282939). To be noted: HepG2 Attagene CIS-FACTORIAL M19 internal marker reporter; actives raise or lower the signal. An outline of the steps: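 HepG2 cells transiently transfected with cis-regulated multiple reporter transcription units were dosed for 24 h; reporter mRNA was quantified by RT-PCR, 6-FAM primer-extension labelling, HpaI digestion and capillary electrophoresis, with bidirectional fitting against DMSO baseline.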

A short description of experiment [15]: ATG_ERE_CIS: Attagene CIS-FACTORIAL HepG2 Assay for Estrogen Response Element (ERE) (AID 2282940). To be noted: HepG2 ERE cis-reporter, Attagene RNA transcript; actives raise or lower the signal. The procedure, abridged:
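HepG2 cells transiently transfected with cis-promoter-driven multiplexed reporter transcription units report endogenous TF activity. After 24 h compound exposure, reporter mRNA is quantified by RT-PCR with capillary electrophoresis fluorescence; bidirectional fitting versus DMSO baseline.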

The nature of experiment [16]: ATG_Ets_CIS: Attagene CIS-FACTORIAL HepG2 Assay for human Erythroblast Transformation Specific (ETS) (AID 2282941). To be noted: HepG2 ETS cis-reporter transcription, actives raise or lower the signal. The procedure, abridged: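 HepG2 cells transfected with multiple cis-regulated reporter units measuring endogenous ETS-driven transcription, 24 h after dosing. Reporter mRNA quantified by RT-PCR with capillary electrophoresis; bidirectional fit relative to DMSO.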

Experiment [17] concerns the target Hepatocyte nuclear factor 3-beta (Homo sapiens) (UniProt Q9Y261). Nature of the experiment: ATG_FoxA2_CIS: Attagene CIS-FACTORIAL HepG2 Assay for human Forkhead box A2 (FOXA2) (AID 2282942). To be noted: HepG2 cis-reporter transcription factor activity, 24 h; actives raise or lower the signal. The procedure, abridged:
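Endogenous transcription factor activity was read in HepG2 cells carrying transiently transfected cis-promoter reporter units. After 24 h dosing, reporter mRNA was quantified by RT-PCR and capillary electrophoresis, and values fitted bidirectionally versus DMSO.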

Experiment [18] can be described thus: ATG_FoxO_CIS: Attagene CIS-FACTORIAL HepG2 Assay for human Forkhead box O (FoxO) (AID 2282943). To be noted: HepG2 Attagene cis-reporter, FoxO element, mRNA; actives raise or lower the signal. The procedure, abridged:
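HepG2 cells transiently transfected with cis-element-driven reporter units report endogenous FoxO activity. After 24 h chemical exposure, reporter mRNA quantified by RT-PCR, fluorescent labeling, HpaI digestion and capillary electrophoresis; bidirectional fit versus DMSO.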

Experiment [19] is described as follows: ATG_GATA_CIS: Attagene CIS-FACTORIAL HepG2 Assay for human GATA Binding Protein (AID 2282944). Conditions: HepG2 GATA cis-element reporter, Attagene multiplex mRNA; actives raise or lower the signal. An outline of the steps: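 HepG2 cells transiently transfected with multiplexed cis-element reporter units reflecting endogenous transcription factor activity; reporter mRNA measured after 24 h dosing by RT-PCR, 6-FAM labeling, HpaI digestion and capillary electrophoresis. Bidirectional fitting versus DMSO baseline.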

Experiment [20] is described as follows: ATG_GLI_CIS: Attagene CIS-FACTORIAL HepG2 Assay for human Zinc Finger Protein GLI1 (AID 2282945). Conditions: HepG2, Attagene cis-factorial reporter mRNA, GLI element; actives raise or lower the signal. An outline of the steps: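 Transiently transfected HepG2 cells report endogenous transcription factor activity via cis-element-driven reporter units. After 24 h compound exposure, reporter mRNA was measured by RT-PCR with capillary electrophoresis; bidirectional fitting against DMSO baseline.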

Sequence of Transcription factor E2F1 (Homo sapiens) (Q01094 whole entry, looked up): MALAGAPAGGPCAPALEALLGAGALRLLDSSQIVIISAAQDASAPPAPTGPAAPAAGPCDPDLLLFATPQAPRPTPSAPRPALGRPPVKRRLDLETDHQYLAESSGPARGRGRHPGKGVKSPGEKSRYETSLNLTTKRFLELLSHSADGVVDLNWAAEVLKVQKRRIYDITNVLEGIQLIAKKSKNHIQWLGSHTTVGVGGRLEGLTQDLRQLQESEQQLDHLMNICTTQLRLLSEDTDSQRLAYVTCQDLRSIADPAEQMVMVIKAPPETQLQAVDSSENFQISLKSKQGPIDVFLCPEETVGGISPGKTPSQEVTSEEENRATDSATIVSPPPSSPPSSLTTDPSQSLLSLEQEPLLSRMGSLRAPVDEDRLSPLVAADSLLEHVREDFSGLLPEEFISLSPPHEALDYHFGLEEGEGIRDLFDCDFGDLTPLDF
Sequence of Hepatocyte nuclear factor 3-beta (Homo sapiens) (Q9Y261 whole entry, looked up): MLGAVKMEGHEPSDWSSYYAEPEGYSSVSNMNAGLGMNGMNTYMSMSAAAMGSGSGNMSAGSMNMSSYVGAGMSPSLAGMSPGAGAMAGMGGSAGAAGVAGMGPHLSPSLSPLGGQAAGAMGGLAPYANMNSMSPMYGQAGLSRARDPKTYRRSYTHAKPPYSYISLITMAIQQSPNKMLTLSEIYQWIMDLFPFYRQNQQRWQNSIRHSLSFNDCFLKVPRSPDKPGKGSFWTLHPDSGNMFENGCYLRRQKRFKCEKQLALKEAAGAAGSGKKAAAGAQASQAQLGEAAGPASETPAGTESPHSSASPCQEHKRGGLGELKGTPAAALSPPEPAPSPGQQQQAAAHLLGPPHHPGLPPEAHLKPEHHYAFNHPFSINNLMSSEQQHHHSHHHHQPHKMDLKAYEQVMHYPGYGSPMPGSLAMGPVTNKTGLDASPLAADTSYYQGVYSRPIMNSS
Sequence of CCAAT/enhancer-binding protein beta (Homo sapiens) (P17676 whole entry, looked up): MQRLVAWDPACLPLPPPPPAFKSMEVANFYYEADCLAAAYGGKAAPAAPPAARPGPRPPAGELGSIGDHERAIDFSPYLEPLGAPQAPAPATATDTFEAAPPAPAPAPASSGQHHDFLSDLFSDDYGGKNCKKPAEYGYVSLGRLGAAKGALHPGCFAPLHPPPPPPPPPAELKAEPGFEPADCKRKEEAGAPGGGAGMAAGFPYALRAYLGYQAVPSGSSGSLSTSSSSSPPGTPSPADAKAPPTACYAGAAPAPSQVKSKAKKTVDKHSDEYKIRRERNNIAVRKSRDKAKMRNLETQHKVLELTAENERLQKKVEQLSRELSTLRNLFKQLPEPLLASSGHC
Sequence of Aryl hydrocarbon receptor (Homo sapiens) (P35869 whole entry, looked up): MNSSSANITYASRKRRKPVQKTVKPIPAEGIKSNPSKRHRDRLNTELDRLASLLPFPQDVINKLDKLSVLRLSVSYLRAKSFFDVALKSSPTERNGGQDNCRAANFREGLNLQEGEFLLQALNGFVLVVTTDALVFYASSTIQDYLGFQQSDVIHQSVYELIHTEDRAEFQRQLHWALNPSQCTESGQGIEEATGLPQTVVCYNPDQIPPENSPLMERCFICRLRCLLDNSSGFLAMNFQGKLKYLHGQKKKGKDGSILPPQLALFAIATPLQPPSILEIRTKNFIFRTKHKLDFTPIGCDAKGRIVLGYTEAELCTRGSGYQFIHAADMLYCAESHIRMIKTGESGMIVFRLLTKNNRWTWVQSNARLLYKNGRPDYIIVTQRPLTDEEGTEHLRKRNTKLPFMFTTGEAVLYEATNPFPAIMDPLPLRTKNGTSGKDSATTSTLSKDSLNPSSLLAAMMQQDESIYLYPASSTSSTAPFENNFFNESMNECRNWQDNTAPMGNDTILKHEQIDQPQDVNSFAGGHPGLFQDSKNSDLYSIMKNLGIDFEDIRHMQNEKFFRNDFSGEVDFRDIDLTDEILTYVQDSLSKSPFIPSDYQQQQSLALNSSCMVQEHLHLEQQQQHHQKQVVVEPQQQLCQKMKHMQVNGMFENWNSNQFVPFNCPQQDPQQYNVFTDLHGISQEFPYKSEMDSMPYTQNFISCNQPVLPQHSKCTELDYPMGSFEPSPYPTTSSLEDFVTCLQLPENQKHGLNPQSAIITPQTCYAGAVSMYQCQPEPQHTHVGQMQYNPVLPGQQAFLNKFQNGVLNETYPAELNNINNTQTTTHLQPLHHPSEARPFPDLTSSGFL
Sequence of Retinoic acid receptor alpha (Homo sapiens) (P10276 whole entry, looked up): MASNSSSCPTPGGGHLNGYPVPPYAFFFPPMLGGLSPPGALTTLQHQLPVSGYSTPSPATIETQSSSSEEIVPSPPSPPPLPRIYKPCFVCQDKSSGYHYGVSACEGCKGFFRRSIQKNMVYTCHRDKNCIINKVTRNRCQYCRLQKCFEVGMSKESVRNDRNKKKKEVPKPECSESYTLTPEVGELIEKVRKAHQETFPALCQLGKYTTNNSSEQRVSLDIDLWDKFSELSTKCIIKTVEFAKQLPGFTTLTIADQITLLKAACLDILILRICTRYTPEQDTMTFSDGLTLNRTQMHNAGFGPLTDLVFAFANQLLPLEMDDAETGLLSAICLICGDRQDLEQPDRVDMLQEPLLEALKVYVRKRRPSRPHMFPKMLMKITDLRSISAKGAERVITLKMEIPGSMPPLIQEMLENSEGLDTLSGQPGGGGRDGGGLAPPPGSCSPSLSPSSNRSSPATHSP

Take `NC(=O)N1c2ccccc2C=Cc2ccccc21`: the molecule was classed as inactive in [1], in experiment [2], in experiment [3], in experiment [4], in [5] and in [6]. The result in [7], in experiment [8], in experiment [9], in [10], in [11] and in experiment [12] was inactive. For the same molecule, the molecule was classed as inactive in experiment [13], in [14], in experiment [16], in experiment [17], in [18] and in [19]. The molecule was called inactive in experiment [20]. Moreover, the AC50 (commonly the midpoint of the concentration-response curve, whichever way the signal moves) in experiment [15] is 49.9 µM (active).
For `Cc1ccc(S(=O)(=O)NC(=O)NN2CCCCCC2)cc1`, the result in experiment [1], in [2], in [3], in experiment [4], in [5] and in experiment [6] was inactive. Besides, the call in experiment [7], in experiment [8], in [9], in experiment [11], in experiment [12] and in [14] was inactive. In addition, the call in experiment [15], in experiment [16], in [17], in experiment [18], in experiment [19] and in experiment [20] was inactive.
As to `CC[C@H](C)C(=O)O[C@H]1C[C@H](O)C=C2C=C[C@H](C)[C@H](CC[C@@H](O)C[C@@H](O)CC(=O)O)[C@H]21`, the molecule was called inactive in experiment [1], in experiment [2], in [3], in [4], in experiment [6] and in [7]. Besides, the result in experiment [8], in experiment [9], in experiment [11], in experiment [12], in experiment [13] and in experiment [14] was inactive. For the same molecule, the molecule was classed as inactive in [15], in [16], in experiment [17], in experiment [18], in experiment [19] and in experiment [20]. In experiment [5], the AC50 was 68.4 µM (active).
With `Cc1nccn1-c1ccc(Sc2cccc(C3(C(N)=O)CCOCC3)c2)cc1`, the AC50 was 1.67 µM (active) in experiment [1]; 1.94 µM (active) in experiment [2]; 0.93 µM (active) in experiment [3]; 8.08 µM (active) in [7]; 1.83 µM (active) in experiment [9]; 4.05 µM (active) in experiment [16]. Also, the concentration at half-maximal activity (AC50) in [18] is 3.15 µM (active). Besides, the call in [4], in experiment [5], in [6], in experiment [8], in experiment [10] and in [11] was inactive. For the same molecule, the result in experiment [12], in experiment [14], in experiment [15], in [17], in [19] and in experiment [20] was inactive.
In the case of `CCCCCOC(C)=O`, the result in [1], in [2], in experiment [3], in experiment [4], in [5] and in experiment [6] was inactive. The outcome in [7], in experiment [8], in experiment [9], in experiment [11], in [12] and in [13] was inactive. Besides, the molecule was called inactive in experiment [14], in [15], in experiment [16], in experiment [17], in experiment [18] and in experiment [19]. For the same molecule, the molecule was classed as inactive in experiment [20].
`S=P(N1CC1)(N1CC1)N1CC1`: the result in [1], in experiment [2], in [3], in experiment [4], in experiment [5] and in experiment [6] was inactive. Moreover, the result in experiment [7], in experiment [8], in experiment [9], in [10], in [11] and in experiment [12] was inactive. Besides, the outcome in [13], in experiment [14], in [15], in [16], in experiment [17] and in [18] was inactive. In addition, the result in experiment [19] and in [20] was inactive. Also, the concentration at half-maximal activity (AC50) in [4] was 157 µM (active).
